# In the library only some 18% were active in any assay of this set; here they are far more common.
# DT40 TDP1 CPT: DT40-hTDP1 cell growth loss with CPT; chicken DT40 Tdp1-/-;hTDP1 cells + 20 nM CPT, ATP luminescence, 48 h; Potency, µM (top dose mostly 46.2 µM), inactives show top-dose activity change, negative = growth inhibition, actives largely listed as inhibitors; hit rate 12% among 420,000; AID 686979; further: potency means the concentration at half of the fitted maximal effect; nearly all actives have a fitted effect of over 55% in size
#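 Chicken DT40 Tdp1-/- cells complemented with human TDP1, 400 cells/well, exposed to compounds plus 20 nM camptothecin for at least 48 h at 37 C; viability read as ATP content by CellTiter-Glo luminescence.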
# DT40 TDP1 no CPT: qHTS for Inhibitors of human tyrosyl-DNA phosphodiesterase 1 (TDP1): qHTS in cells in absence of CPT | DT40 Tdp1-/- hTDP1 cells, no CPT, ATP luminescence, 48 h | Potency, µM (titrated, usually from 46.2 µM), without a hit: top-dose activity change, negative = growth inhibition, usual class: inhibitors | hit rate 15% among 420,000 | AID 686978, 2013; further: potency means the concentration at half of the fitted maximal effect; nearly all actives have a fitted effect of over 55% in size
#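 Compound effects on proliferation are scored in DT40 Tdp1-/-;hTDP1 cells in the absence of CPT. ATP levels (CellTiter-Glo luminescence) are recorded after a ≥48 hr, 37 °C incubation.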
# CtBP-E1A inh: inhibitors of CtBP/E1A interaction. hit rate 0.49% among 340,000. AlphaScreen GST-E1A/His-CtBP binding, 1536-well; active compounds read low. activity change, % (test concentration not listed); in the data active means activity change below about -65%; inconclusive means mostly about -30% to -63%
#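 Protein mix (5X: 125 nM each GST-E1A, His-CtBP) was incubated with pinned compound 2 h at 37 deg C in dark, in 50 mM Tris pH 8.0 buffer with 300 mM NaCl. Glutathione donor and nickel acceptor beads followed; AlphaScreen signal read after 1 h.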
# TDP1 inh: inhibitors of human tyrosyl-DNA phosphodiesterase TDP1. Q9NUW8. recombinant TDP1, AlphaScreen DNA substrate cleavage. Potency, µM (series often up to 130 µM), inactives show at the top dose activity change, negative = inhibition, actives largely listed as inhibitors. hit rate 0.28% among 350,000. AID 485290; further: potency means the concentration at half of the fitted maximal effect; nearly all actives have a fitted effect of over 40% in size
#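 Recombinant human Tdp1 (E. coli-expressed, 1 nM final) preincubated with compounds 15 min at room temperature, then 5'-biotin/3'-phosphotyrosine-FITC DNA substrate (15 nM final) added for 5 min. AlphaScreen beads (10 ug/ml final) added 10 min; cleavage lowers signal.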
# IL1B secr inh: inhibitors of inflammasome signaling (IL-1 beta secretion); THP-1 LPS/ATP IL-1B secretion, AlphaLISA, 16 h; active compounds read low; hit rate 4.7% among 360,000; activity change, % at 57.5 µM; AID 743279; in the data active means activity change below about -50%; inconclusive means mostly about -30% to -49%
#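 Secreted IL-1B measured by AlphaLISA bead assay after 16 h compound exposure of THP-1 cells; compounds (final up to 57.5 uM) added 1 h before LPS (250 ng/mL) and ATP (1.25 mM) stimulation; lower signal means less secretion.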
# Six1-Eya2 inh: blocks human Six1 binding to Eya2; AlphaScreen GST-Six1/His-Eya2 binding, biochemical; active compounds read low; activity change, % (no concentration beside the values); hit rate 0.56% among 360,000; in the data active means activity change below about -65%; inconclusive means mostly about -30% to -63%
# Target sequence (O00167 whole entry, looked up): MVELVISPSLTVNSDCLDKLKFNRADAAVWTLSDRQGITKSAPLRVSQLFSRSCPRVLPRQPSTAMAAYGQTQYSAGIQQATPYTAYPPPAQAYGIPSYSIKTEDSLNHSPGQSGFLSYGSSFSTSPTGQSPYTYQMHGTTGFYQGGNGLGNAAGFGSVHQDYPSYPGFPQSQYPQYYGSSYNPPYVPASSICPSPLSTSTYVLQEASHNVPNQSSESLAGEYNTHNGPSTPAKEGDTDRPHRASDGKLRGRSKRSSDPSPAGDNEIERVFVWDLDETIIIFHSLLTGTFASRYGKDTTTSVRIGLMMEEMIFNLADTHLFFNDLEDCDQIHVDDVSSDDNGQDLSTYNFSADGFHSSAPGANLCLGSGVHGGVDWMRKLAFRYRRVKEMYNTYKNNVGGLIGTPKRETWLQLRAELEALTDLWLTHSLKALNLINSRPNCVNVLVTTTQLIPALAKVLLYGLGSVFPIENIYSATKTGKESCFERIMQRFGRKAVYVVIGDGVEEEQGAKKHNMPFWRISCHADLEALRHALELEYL
# Target sequence (Q15475 whole entry, looked up): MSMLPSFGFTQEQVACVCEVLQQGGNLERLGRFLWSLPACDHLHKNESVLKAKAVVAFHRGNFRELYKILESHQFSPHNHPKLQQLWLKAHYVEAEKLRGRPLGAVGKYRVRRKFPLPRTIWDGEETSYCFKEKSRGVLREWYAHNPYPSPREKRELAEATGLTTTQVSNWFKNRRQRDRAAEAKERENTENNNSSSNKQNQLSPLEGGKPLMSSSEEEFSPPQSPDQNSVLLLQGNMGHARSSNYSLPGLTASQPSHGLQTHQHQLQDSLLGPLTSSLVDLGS
#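 Six1/Eya2 binding was read as AlphaScreen signal after compounds were pinned into GST-Six1 plus His-tagged Eya2 (5X stock 250/500 nM) in pH 8.0 Tris/NaCl/TCEP buffer, beads added, then incubated 1 h, 37 C, dark.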
# * marks the source's active call; other numbers are inactive results; i = inactive; ? = inconclusive; . = no result shown; [ ] = another dose, or the depositor's remark. Unless noted, the call rests on the fitted dose curve; in most records, active means well fitted curve in the direction sought with a large enough effect; inconclusive means small, poorly fitted or top-dose-only effect, or another doubt; inactive means no such curve, though single readings can be large; an effect the other way counts as inactive or inconclusive. On the % scale 0 is the no-effect control and ±100 the full control effect.
SMILES,DT40 TDP1 CPT,DT40 TDP1 no CPT,CtBP-E1A inh,TDP1 inh,IL1B secr inh,Six1-Eya2 inh
O=C1N=c2ccccc2=C1c1sc(=S)n(Cc2ccccc2Cl)c1O,?,?,-9.5,4.7%,21.7,-0.9
COc1ccccc1NC(=O)C(=O)NCC(c1cccnc1)N1CCc2ccccc2C1 (stereo not given),?,?,.,0.0%,.,.
O=C(Cc1c(F)cccc1Cl)Nc1ccccc1N1CCCCC1,16.4µM*,?,0.0,-4.6%,15.3,19.2
CC(C)c1ccc(C2(C)NC(=O)N(CC(=O)NC3CCCC(C)C3C)C2=O)cc1 (stereo not given),?,20.6µM*,1.7,0.3%,?,2.9
O=C(C[C@@H]1C/C=C\C[C@@H](Cc2ccc(F)cc2)C(=O)OC[C@@H]2CCCN2C1=O)N[C@H](CO)Cc1ccccc1,?,23.1µM*,0.4,-0.3%,-21.3,2.1
CCc1cc(=O)oc2cc(OCC(=O)NCCCn3ccnc3)ccc12,-8.3%,0.5%,.,6.4%,-0.2,-14.5
CN(C(=O)CSc1nc2ccc(NC(=O)c3cccs3)cc2s1)c1ccccc1,23.1µM*,16.4µM*,.,-3.6%,.,.
CCOC(=O)c1sc(/S(C)=N\S(=O)(=O)c2cccc(Cl)c2)c2c1CCC=C2 (stereo not given),?,16.4µM*,.,.,0.0,3.4
CCCS(=O)(=O)c1ncc(Cl)c(C(=O)Nc2sc3c(c2C(=O)NCC)CCCC3)n1,1µM*,0.794µM*,.,.,.,.
Cc1cc2c3c([nH]c2cc1S(=O)(=O)NCc1ccc(CN2CCCCCC2)o1)CC(C)(C)CC3=O,?,4.8%,-0.5,3.7%,-21.8,-1.3
COc1cc(NC(=O)c2cccc(C)c2)c(OC)cc1NC(=O)CN1CCOCC1,?,18.4µM*,.,2.6%,?,4.2
CC(=O)Nc1cccc(-c2csc(Nc3ncccn3)n2)c1,.,.,.,0.0%,.,.
O=C(C[N+]1(CC#Cc2ccccc2)CCOCC1)c1ccccc1,?,16.4µM*,.,7.7%,-18.9,-0.2
COc1cccc(Nc2nn3c(=O)c4ccccc4nc3s2)c1,.,.,.,-19.1%,.,.
CSc1ccccc1C(=O)C1CCCN(S(=O)(=O)N(C)C)C1 (stereo not given),-25.0%,?,.,3.6%,23.7,5.0
O=C(Cc1c(F)cccc1Cl)Nc1cc(S(=O)(=O)N2CCCCC2)ccc1N1CCOCC1,?,16.4µM*,-18.7,5.6%,-15.6,1.5
COC(=O)COc1ccc(S(=O)(=O)Nc2ccc3c(c2)OCCO3)cc1C,?,?,-1.0,.,-73.4*,-5.2
Cc1nc2ccc(NC(=O)c3cncc(Br)c3)cc2s1,?,?,-1.8,.,?,1.5
CC1CN(S(=O)(=O)c2cccc(-c3csc(-c4ccccc4)n3)c2)CC(C)O1 (stereo not given),?,25.9µM*,0.1,.,-6.4,6.5
COc1ccc2oc(=O)c(-c3nc(C)cs3)cc2c1,-19.6%,-20.7%,-13.5,-2.4%,-7.7,-16.9
Cc1cccc(C(=O)NC2CCN(C#N)CC2)c1,.,.,.,-0.6%,.,.
COc1ccc(Cl)cc1NC(=O)CSc1cn(CC(=O)N2CCCCCC2)c2ccccc12,13µM*,11.6µM*,.,5.1%,.,.
COC(=O)[C@H]1C[C@@]2(O)CN(S(=O)(=O)c3ccc(C)cc3)C[C@@]2(OC(=O)NCc2ccco2)C[C@H]1C(=O)OC,-16.7%,-22.4%,3.1,.,-21.5,-0.4
CCOC(=O)Nc1ccc2c(c1)C(=NO)c1ccccc1-2,18.4µM*,20.6µM*,-5.4,.,-75.2*,-14.4
O=C(NCc1cccc(Cl)c1)c1ccc(N2CC3CC(C2)c2cccc(=O)n2C3)c(NC(=O)c2cccnc2)c1 (stereo not given),-19.4%,-24.9%,-6.8,8.4%,-17.0,-0.3
SMILES,DT40 TDP1 CPT,DT40 TDP1 no CPT,CtBP-E1A inh,TDP1 inh,IL1B secr inh,Six1-Eya2 inh
CCOc1ccc(C(NC(=O)CC)c2c(O)ccc3ccccc23)cc1 (stereo not given),-81.6%,?,.,2.8%,4.5,11.6
CCOC(=O)c1c(C)oc2nc(C)nc(NCc3ccc(C)cc3)c12,-98.6%,?,.,2.1%,.,.
CC1=NN(C(N)=S)C(=O)C1N=Nc1ccccc1C (stereo not given),1.64µM*,1.64µM*,-0.3,1.9%[56.1 µM],-7.1,2.8
Nc1nnc(-c2cc3ccccc3oc2=O)s1,-21.5%,?,-14.8,1.1%,-13.0,-23.5
CCOC(=O)c1c(NC(=O)CSc2nc3ccc(C)cc3[nH]2)sc2c1CC(C)(C)NC2(C)C,?,?,-7.3,7.1%,-85.1*,-3.6
COc1ccc(C)cc1N(C)C(=O)c1c2c(nc3ccccc13)C(=O)N(C1CCCCC1)C2,?,?,.,8.4%,.,.
Cc1ccccc1/C(=N\S(=O)(=O)c1ccc(Br)cc1)Nc1ccccc1,?,14.6µM*,0.0,.,-6.0,-3.0
CC(=O)N1N=C(c2ccccc2OC(=O)/C=C/c2ccccc2)CC1c1ccccc1 (stereo not given),-14.6%,?,-79.9*,-5.2%,-1.6,?
CCC(C)[C@H]1CNCCN1CCCc1cc(OC)c(OC)c(OC)c1 (stereo not given in full),5.7%,3.2%,5.9,-18.2%,11.2,5.1
CC1CCCC(NC(=O)C2N(CCCN3CCCC3)C(=O)C3C(C(=O)Nc4ccc(Cl)cc4)C4C=CC32O4)C1C (stereo not given),-21.6%,?,10.1,-14.2%,-65.2*,-5.3
COc1ccc(CNC(c2ccccc2)c2ccc(Cl)cc2)cc1 (stereo not given),?,16.4µM*,33.3,?,30.9,18.5
CCCCCCCCCn1c2c(c(=N)c3c1CCC3)CCCC2,0.0259µM*,0.0184µM*,-22.5,-2.4%,-98.8*,-13.7
O=C(c1cccn2c(=O)c3ccccc3nc12)N1CCN(Cc2ccc3c(c2)OCO3)CC1,-23.8%,?,-3.3,-1.0%,-11.2,-2.1
CC(=O)c1ccc(N2CCN(C(=O)c3cc(-c4ccc5c(c4)OCO5)nc4ccccc34)CC2)cc1,?,23.1µM*,8.0,5.5%,-2.0,-1.9
CN(C(=O)CS(=O)(=O)c1cn(CC(=O)N2CCCC2)c2ccccc12)c1ccccc1,-11.8%,17.5%,-23.6,.,-7.5,-10.5
CCOc1ccc(NC(=O)CN2CCN(CC(=O)Nc3ccc(Cl)c(C(F)(F)F)c3)CC2)cc1,11.6µM*,9.2µM*,-15.3,1.8%,-59.0*,-20.0
Cc1ccc(NC(=O)C(=O)c2c[nH]c3ccccc23)cc1,-11.6%,-30.0%,.,.,10.0,6.1
CC1CC(C)(C)NC(=S)N1CCCC(=O)NCc1ccccc1 (stereo not given),15.5%,-7.8%,-20.0,5.1%,-2.3,-9.2

# Source: PubChem BioAssay (National Center for Advancing Translational Sciences (NCATS))
